Mtb UGM inh: Mtb UDP-galactopyranose mutase inhibition; P9WIQ1; purified UGM, fluorescence polarization probe displacement; inhibition, % at 10 µM; actives 0.06% (n = 320,000); in the data active = inhibition above about 10%, passing the limit was not always enough
Target sequence (P9WIQ1 whole entry, looked up): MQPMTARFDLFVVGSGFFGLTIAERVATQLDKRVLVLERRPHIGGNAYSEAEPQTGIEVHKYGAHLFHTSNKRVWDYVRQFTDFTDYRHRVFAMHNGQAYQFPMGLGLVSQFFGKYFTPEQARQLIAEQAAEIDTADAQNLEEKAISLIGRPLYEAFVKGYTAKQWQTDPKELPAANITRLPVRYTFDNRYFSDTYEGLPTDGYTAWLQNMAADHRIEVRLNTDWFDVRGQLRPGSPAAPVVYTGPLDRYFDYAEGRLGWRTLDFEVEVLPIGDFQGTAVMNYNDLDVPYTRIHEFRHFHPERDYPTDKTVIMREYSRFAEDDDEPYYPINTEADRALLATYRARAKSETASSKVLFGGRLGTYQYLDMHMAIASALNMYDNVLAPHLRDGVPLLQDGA
RecA splice inh: blocks M. tuberculosis RecA intein splicing; cell-free RecA intein splicing, fluorescence; inhibition, % (test concentration not listed); actives 0.75% (n = 290,000); P9WHJ3; AID 2221; in the data active = inhibition above about 30%;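 also: 0% = vehicle wells and 100% = reference inhibitor control wells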
FBA Mtb inh: Mtb fructose-bisphosphate aldolase inhibition. P9WQA3. purified M. tuberculosis FBA, fluorescence read-out. inhibition, % at 1 µM. actives 2.3% (n = 360,000); in the data active = inhibition above about 27%;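 also: 0% = vehicle and 100% = reference inhibitor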
GDH-TPI inh: GDH-TPI coupled enzyme inhibition counter-screen; AID 588335; actives 1.2% (n = 360,000); inhibition, % at 4.8 µM; GDH-TPI coupled enzyme counterscreen, NADH absorbance; in the data active = inhibition above about 30%;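 also: 0% = DMSO wells and 100% = wells lacking the enzyme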
Rv3671c inh: inhibits the M. tuberculosis serine protease Rv3671c; AID 2606; P9WHR9; actives 0.048% (n = 320,000); inhibition, % at 5.96 µM; in the data active = inhibition above about 38%;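 also: extracellular domain of Rv3671c used as enzyme; 0% = enzyme with DMSO and 100% = no enzyme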
Vc quorum ag-1: induces V. cholerae light production without autoinducers; activation, % at 18.7 µM; actives 0.16% (n = 350,000); V. cholerae BH1578 lux reporter, luminescence, 6 h; in the data active = activation mostly above about 9.7%, no sharp cut-off
Vc quorum ag-2: quorum light induction in BH1578 reporter strain | shares compounds with Vc quorum ag-1 | V. cholerae BH1578 lux reporter, luminescence, 6 h | activation, % at 50 µM | 620 tested, under 10 active | AID 602243; call rule not given here
HeLa tox: cytotoxicity in HeLa cells at 24 hours; shares compounds with Vc quorum ag-1; HeLa viability, CellTiter-Glo ATP luminescence; activity change, negative = cytotoxicity, % at 35 µM; 25 tested, under 10 active;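 active = signal drop with fitted half-maximal concentration at or below twice the highest valid dose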
* = called active by the depositor. An excerpt weighted towards active compounds, which were near 4.1% of everything screened.

CCc1cc2c(=O)c(-c3nc4ccccc4[nH]3)coc2c(CN2CCCCC2C)c1O (configuration not stated) was read as Mtb UGM inh 1, RecA splice inh -2, FBA Mtb inh -4, GDH-TPI inh 20, Rv3671c inh 7 and Vc quorum ag-1 inactive.
Screening CCOc1ccccc1N(CC(=O)Nc1ccc2c(c1)OCCO2)S(C)(=O)=O returned Mtb UGM inh -1, RecA splice inh -1, FBA Mtb inh 5, GDH-TPI inh -14, Rv3671c inh 1, Vc quorum ag-1 21 and Vc quorum ag-2 0.
Screening Cc1ccc(N(C(C)C(=O)N2CCCCC2)S(C)(=O)=O)cc1C (configuration not stated) returned Mtb UGM inh -2, RecA splice inh -1, FBA Mtb inh 4, GDH-TPI inh 9, Rv3671c inh -4, Vc quorum ag-1 25* and Vc quorum ag-2 0.
Screening COc1cc2c(cc1OC)C[N+](C)(C)CC2 returned Mtb UGM inh 0, RecA splice inh -3, FBA Mtb inh 4, GDH-TPI inh 0, Rv3671c inh -5 and Vc quorum ag-1 0.
For O=S(=O)(CCc1ccccc1)CS(=O)(=O)CCc1ccccc1 the results were FBA Mtb inh -2, GDH-TPI inh 7 and Vc quorum ag-1 inactive.
COCc1c(C(=O)Nc2cccc(S(=O)(=O)N3CCCCC3)c2)oc2ccccc12 was read as Mtb UGM inh 2, FBA Mtb inh 0, GDH-TPI inh 12, Rv3671c inh -58 and Vc quorum ag-1 -7.
Screening COc1ccccc1NC(=O)COC(=O)c1oc2ccccc2c1C returned Mtb UGM inh -3, RecA splice inh -5, FBA Mtb inh 1, GDH-TPI inh -7, Rv3671c inh -11, Vc quorum ag-1 26*, Vc quorum ag-2 27 and HeLa tox -5.
Cc1cc2nccc(-c3ccc(Cl)cc3Cl)n2n1 was read as Mtb UGM inh -2, RecA splice inh -3, FBA Mtb inh 1, GDH-TPI inh 0, Rv3671c inh 11 and Vc quorum ag-1 2.
Screening O=c1c(-c2n[nH]c(=S)o2)cccn1Cc1ccccc1 returned Mtb UGM inh 2, RecA splice inh -1, FBA Mtb inh 17, GDH-TPI inh 24, Rv3671c inh 1 and Vc quorum ag-1 -1.
OC(c1ccc(F)c(F)c1)c1nc(-c2ccc3c(c2)OCO3)cs1 (configuration not stated) was read as FBA Mtb inh -3, GDH-TPI inh 0 and Vc quorum ag-1 inactive.
For COc1ccc(-c2nn(-c3ccccc3)cc2CO)cc1 the results were Mtb UGM inh -1, RecA splice inh 1, FBA Mtb inh 2, GDH-TPI inh 12, Rv3671c inh -4 and Vc quorum ag-1 4.
COc1ccc(NC(=O)CN(C)C(=O)Cc2n[nH]c(=O)c3ccccc23)cc1 was read as Mtb UGM inh 3, RecA splice inh -1, FBA Mtb inh 4, GDH-TPI inh 5, Rv3671c inh -8 and Vc quorum ag-1 -1.
For Cc1ccc(S(=O)(=O)N2CCN(S(=O)(=O)c3c(C)n[nH]c3C)CC2)cc1C the results were Mtb UGM inh 0, FBA Mtb inh 2, GDH-TPI inh -4, Rv3671c inh -10 and Vc quorum ag-1 -2.
CCNC(=O)C1(C)CCN(C(=O)c2cccc(C(F)(F)F)c2)C1 (configuration not stated) was read as FBA Mtb inh -1, GDH-TPI inh 4 and Vc quorum ag-1 -1.
Screening COCCn1c(SCC(=O)NCCCN2CCCC2=O)nc2ccccc2c1=O returned Mtb UGM inh -2, FBA Mtb inh 0, GDH-TPI inh -14, Rv3671c inh 5 and Vc quorum ag-1 inactive.

High-throughput results: PubChem BioAssay, several laboratories
